VLA-4 inh – inhibition in a human VLA-4 binding assay. VLA-4 expressing cells, ligand binding flow cytometry. 330,000 compounds, 0.2% hits. P13612. inhibition, % (about 7 µM as worked out from the volumes in the protocol); in the data active = inhibition above about 50%
SKN-1 inh – blocks SKN-1 activity in C. elegans; inhibition, % at 21.8 µM; 360,000 compounds, 0.49% hits; AID 624304; C. elegans VP596 Pgst-4::GFP/RFP ratio, acrylamide-induced, 24 h;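 active = interference check ratio from 0.5 to 1.5 plus GFP to RFP signal ratio inhibition reaching or exceeding a fixed threshold, cut at about 30% in these data, passing the limit was not always enough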
Platelet DG rel – platelet dense granule release activity; 300,000 compounds, 0.22% hits; AID 1663; inhibition, %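 (compounds screened at 7.5 µM in platelet-rich plasma)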; human platelet-rich plasma, SFLLRN dense granule ATP release, luminescence;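 active = mean replicate score, as percent of positive control, at or above 50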
CR mimetic SO – caloric restriction mimetics inhibiting age-related superoxide in yeast; S. cerevisiae aged cells, superoxide DHE fluorescence; active compounds read low; superoxide response (% of plate mean), % at 10 µM; 330,000 compounds, 0.18% hits;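 active = superoxide response under a set limit, about three screen SD below normal, cut at about 65% in these data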;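 note: yeast aged for seven days with compound at 30 °C before DHE staining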
ABCB6 inh MLPCN – human ABCB6 transporter inhibition. Q9NP58. K562-ABCB6 porphyrin accumulation, flow cytometry, 1 h; active compounds read low. fluorescence ratio to DMSO, % at 10 µM. 360,000 compounds, 0.19% hits. AID 602162;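 active = fluorescence ratio to DMSO below 75%, the collection mean minus 3 SD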;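 note: signal is porphyrin accumulated inside mitochondria; lower ratio means ABCB6 inhibition with less porphyrin fluorescence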
Numbers stand for hits; . = inactive; ? = inconclusive; / = not tested or not shown; ! = a repeat was not active. Rows were chosen to be rich in hits. Some 1.2% of all compounds tested hit in one or more screens of this group.

SMILES	VLA-4 inh	SKN-1 inh	Platelet DG rel	CR mimetic SO	ABCB6 inh MLPCN
Clc1ccc(OCc2noc(-c3ccsc3)n2)c(Cl)c1	.	74	.	.	.
O=C(NCC1CC1)c1ccc(-c2cn[nH]c2)c2ccoc12	/	35	/	/	.
Cn1c2ccc(F)cc2c2ncn(Cc3ccco3)c(=O)c21	/	.	.	.	.
O=C1CSC(=S)N1Nc1ccccc1	/	36	/	/	.
CCOC(=O)SC1=N/C(=C\c2ccc(N(C)C)cc2)C(=O)S1	.	41	.	.	.
Cc1ccc(Cn2c(CN(C)Cc3ccccc3)nc3c2c(=O)n(C)c(=O)n3C)cc1	.	.	.	.	.
CCCCNc1cc(=O)oc2ccccc12	.	30	.	.	.
COc1cc(NC(=O)c2ccc(-c3ccc(F)c(F)c3)c3ccoc23)cc(OC)c1OC	/	.	/	/	.
Cc1ccc(NC(=S)c2nc3ccccc3s2)cc1	.	35	.	.	.
C=CCn1cc(-c2cccc(Cl)c2)cc(C#N)c1=O	.	40	.	.	.
CN(CC(=O)NCCc1ccccc1)S(=O)(=O)c1ccc(Br)s1	.	37	.	.	.
Cc1ccc(C(=O)c2ccccc2C(=O)OCC(=O)N2CCCC2)cc1	.	.	/	.	.
O=C(CCCC1=NS(=O)(=O)c2ccccc2N1)Nc1ccccc1	.	.	.	.	.
COc1ccc(NC2CC(=O)N(CCc3ccccc3)C2=O)cc1 (stereo unspecified)	.	38	.	.	.
CN(C)c1ccc(/C=C(\C#N)C(=O)Nc2nc3c(s2)CCN(Cc2ccccc2)C3)cc1	.	45	.	.	.
O=C(Nc1ccc2oc(-c3ccncc3)nc2c1)c1ccc2c(c1)OCCO2	.	.	.	.	.
CC(=O)Nc1ccc(-c2ccnc3c2CC(C)(C(=O)Nc2ccc4c(c2)OCO4)O3)cc1 (stereo unspecified)	/	.	/	/	.
Cn1c(-c2ccc(Br)o2)nc2cc(Br)ccc21	.	43	/	.	.
CC(=O)c1ccc(-n2nncc2-c2ccc([N+](=O)[O-])cc2)cc1	.	59	.	.	.
CC1CCN(C(C)C(=O)Nc2ccccc2-c2ccccc2)CC1 (stereo unspecified)	.	44	.	.	.
C=CCNC(=O)CSc1nc2cc(C(=O)OCC)ccc2n1CC	.	.	.	.	.
CC(C)(C)NC(=O)C1c2ccccc2OCC(=O)N1Cc1ccccc1 (stereo unspecified)	/	.	/	/	.
O=C(NCc1ccc(F)cc1)N1[C@H]2CC[C@@H]1C=C(c1ccc(F)cc1OCc1ccccc1)C2	/	.	/	/	.
CCOC(=O)Cc1csc(NC(=O)Nc2cccc(OC)c2)n1	.	.	.	59	.
N#Cc1ccccc1NC(=O)Nc1cccc(Cl)c1	.	41	.	.	.
SMILES	VLA-4 inh	SKN-1 inh	Platelet DG rel	CR mimetic SO	ABCB6 inh MLPCN
O=c1cc(NCc2ccccc2)c2ccccc2o1	.	.	.	.	.
O=C(Nc1ccc(Cl)cc1Cl)C1=Cc2ccccc2OC1	.	37	.	.	.
O=C(NCCN1CCC(n2c(=O)[nH]c3ccccc32)CC1)N1c2ccccc2Sc2ccccc21	/	.	/	/	.
Cc1nn(C)cc1CNC(=O)C1CCC(=O)N(CC2CCCCC2)C1 (stereo unspecified)	.	.	56	.	.
O=C(NCc1cccnc1)c1cc(C2CCCN(S(=O)(=O)c3cccs3)C2)on1 (stereo unspecified)	/	.	/	/	.
C(=N\N=C\c1cccs1)/c1cccs1	.	74	.	.	.
Cc1c(N=C/C=C2/N(C)c3ccccc3C2(C)C)c(=O)n(-c2ccccc2)n1C	.	39!	.	.	.
Cc1ccc(C(=O)N/C(=C\c2ccc([N+](=O)[O-])cc2)C(=O)NCCc2ccccc2)cc1	.	.	.	.	71
Cc1cc(N2CCN(C(C(=O)NC3CCCC3)c3ccco3)CC2)c2ccccc2n1 (stereo unspecified)	/	.	/	/	/
CCOC(=O)C1CCCN(C(=O)c2cc(C)n(C(C)(C)C)n2)CC1 (stereo unspecified)	/	.	/	/	.
Cc1c(C(=O)N(Cc2ccccc2)C2CCS(=O)(=O)C2)oc2ccccc12 (stereo unspecified)	.	.	.	.	.
CC(C)NC(=O)C1(C)CSCC(=O)N1CCCN1CCOCC1 (stereo unspecified)	/	35	/	/	/
CCNC(=O)C1CCCN(C(=O)c2ccc3ccccc3c2)CC1 (stereo unspecified)	/	.	/	/	.
COC(=O)[C@@]1(Cc2ccc(OC)cc2)[C@H]2c3cc(C(=O)N4CCCC4)n(Cc4ccccc4)c3C[C@H]2CN1C(=O)c1ccccc1	/	.	/	/	.
COC(=O)c1ccc(C(=O)N2CCCCCC2(C)C(=O)NC(C)C)cc1 (stereo unspecified)	/	.	/	/	.
c1ccc2nc(-c3nc4ccccc4o3)ccc2c1	.	80	?	.	.
COCCNC(=O)CC(c1ccccc1)c1ccccc1	.	36	.	.	.
Cc1nc2sccn2c(=O)c1S(=O)(=O)N1CCN(c2ccccc2)CC1	.	.	.	.	.
Cc1ccc(CN2CCN(Cc3ccc(OC(C)C)cc3)CC2CCO)o1 (stereo unspecified)	.	.	.	.	.
O/N=C(\c1ccc(Cl)cc1)c1ncc(C(F)(F)F)cc1Cl	.	.	.	.	.
O=C(NCCc1ccccc1)/C(=C\c1ccc([N+](=O)[O-])cc1)NC(=O)c1ccc(Br)cc1	.	.	.	.	.
CC1CCc2c(C(=O)Nc3nccs3)csc2C1 (stereo unspecified)	.	37	.	.	.
Cc1ccc2nc(-c3cccc(Br)c3)c(Cc3ccccn3)n2c1	/	.	/	/	.
CCCNC(=O)C1(C)CCN(C(=O)c2cccnc2Oc2ccccc2)C1 (stereo unspecified)	/	.	/	/	.
COCCCNC(=O)Cn1c(=O)oc2cc(S(=O)(=O)N3CC(C)CC(C)C3)ccc21 (stereo unspecified)	.	.	.	.	.
SMILES	VLA-4 inh	SKN-1 inh	Platelet DG rel	CR mimetic SO	ABCB6 inh MLPCN
O=C(c1[nH]c(C(F)(F)F)nc1-c1ccccc1)N1CCc2ccccc2C1	/	.	/	/	.
COc1ccc(C)cc1NC(=O)c1cc(S(=O)(=O)N2CCCC2)cn1C	.	.	.	.	.
COc1cccc(C(=O)NCC(=O)N/N=C/c2ccc3c(c2)OCO3)c1	.	.	.	.	73
CCOC(=O)c1cn(CC)c2cc(N3CCOCC3)c(F)cc2c1=O	.	40	.	.	.
C=CCNc1nc(NCCN2CCOCC2)nc(N2CCOCC2)n1	.	35	/	.	.
O=C1NCC(c2ccccc2)C1C(=O)N/N=C\c1ccc(-c2cccc(Cl)c2Cl)o1 (stereo unspecified)	.	36	.	.	.
CCN(CC(=O)Nc1ccccc1C(F)(F)F)C(=O)Cc1cccs1	.	.	/	.	.
COCCn1c(=NC(=O)/C=C/c2ccccc2Cl)sc2cc(NC(C)=O)ccc21	.	.	.	.	.

Compound activity from PubChem BioAssay.
